Screening data from PubChem.
This is a sample that favours compounds with a hit; in the whole collection about 12% have one here.
G9a block: qHTS Assay for Inhibitors of Histone Lysine Methyltransferase G9a; Histone-lysine N-methyltransferase EHMT2 (Homo sapiens), Q96KQ7; G9a H3K9 monomethylation, AlphaScreen, 2 h; Potency, µM (top dose mostly 102 µM), for inactives: top-dose activity, negative = inhibition, usual class: inhibitors; 8.8% of 350,000 active; AID 504332, 2011; further: on the % scale 0 is the no-effect control and ±100 the full control effect; nearly all actives have a fitted effect of over 75% in size
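G9a (20 nM) was preincubated 15 min with compound, then reacted 2 h at room temperature with 500 nM biotin-H3K9 peptide and 20 µM SAM. Monomethyl-H3K9 detected by AlphaScreen using anti-H3K9me1 antibody.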
Sfp inh: qHTS Assay for Inhibitors of Bacillus subtilis Sfp phosphopantetheinyl transferase (PPTase) | 4'-phosphopantetheinyl transferase ffp (Bacillus subtilis), Q9F4F7 | 3.5% of 310,000 active | Potency, µM, for the others: largest response in the series, negative = inhibition, usual class: inhibitors | Biochemical Sfp PPTase activity, qHTS | AID 1490, 2009;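 further: the enzyme is Sfp with the accession as filed and its product quenches rhodamine fluorescence; 0% = enzyme reaction without inhibitor and -100% = no enzyme wells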
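With Hepes-Na pH 7.6 buffer containing 10 mM MgCl2, Sfp (15 nM) modified BHQ-2-YbbR (12.5 uM) using rhodamine-CoA (5 uM). Two reads 30 minutes apart at 525/598 nm yielded each well's rate.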
PLK1 PBD inh: qHTS for Inhibitors of PLK1-PDB (polo-like kinase 1 - polo-box domain): Primary Screen; Plk1 PBD binding of FITC phosphopeptide, fluorescence polarization; Potency, µM, inactives show max response, negative = inhibition, most hits filed as inhibitors; 2.8% of 360,000 active; further: series mostly up to about 57 µM; on the % scale 0 is the no-effect control and ±100 the full control effect; nearly all actives have a fitted effect of over 65% in size
Target sequence (P53350 whole entry, looked up, the tested form may be a part): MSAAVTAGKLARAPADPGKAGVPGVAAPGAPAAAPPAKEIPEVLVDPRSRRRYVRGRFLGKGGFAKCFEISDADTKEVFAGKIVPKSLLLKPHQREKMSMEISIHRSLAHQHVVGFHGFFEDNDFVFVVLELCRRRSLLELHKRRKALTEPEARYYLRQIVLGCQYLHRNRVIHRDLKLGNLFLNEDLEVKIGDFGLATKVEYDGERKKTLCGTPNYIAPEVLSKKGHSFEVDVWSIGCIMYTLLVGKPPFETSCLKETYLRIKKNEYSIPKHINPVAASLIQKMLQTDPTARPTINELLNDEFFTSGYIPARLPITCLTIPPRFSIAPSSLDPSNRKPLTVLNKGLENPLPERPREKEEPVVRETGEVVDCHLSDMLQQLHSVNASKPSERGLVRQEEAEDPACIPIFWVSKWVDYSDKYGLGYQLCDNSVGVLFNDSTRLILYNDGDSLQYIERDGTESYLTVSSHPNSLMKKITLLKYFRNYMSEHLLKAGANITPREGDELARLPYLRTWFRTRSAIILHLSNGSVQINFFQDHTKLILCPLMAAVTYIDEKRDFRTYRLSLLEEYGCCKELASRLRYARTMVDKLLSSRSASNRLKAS
JMJD2A Tudor inh: qHTS Assay for Inhibitors of JMJD2A-Tudor Domain; AlphaScreen JMJD2A-Tudor / H3K4me3 peptide binding; Lysine-specific demethylase 4A (Homo sapiens), O75164; 4.4% of 390,000 active; AID 504339, 2011; Potency, µM (doses to about 114 µM), without a hit: top-dose activity change, negative = inhibition, actives largely listed as inhibitors; further: on the % scale 0 is the no-effect control and ±100 the full control effect; nearly all actives have a fitted effect of over 50% in size
HP1b binding inh: HTS for Inhibitors of HP1-beta Chromodomain Interactions with Methylated Histone Tails. Chromobox protein homolog 1 (Homo sapiens), P83916. AlphaScreen HP1-beta / biotin-H3K9me3 peptide binding. Potency, µM (top dose mostly 114 µM), without a hit: at the highest dose activity change, negative = inhibition, usual class: inhibitors. 0.56% of 390,000 active; further: nearly all actives have a fitted effect of over 70% in size
Target sequence (P83916 whole entry, looked up): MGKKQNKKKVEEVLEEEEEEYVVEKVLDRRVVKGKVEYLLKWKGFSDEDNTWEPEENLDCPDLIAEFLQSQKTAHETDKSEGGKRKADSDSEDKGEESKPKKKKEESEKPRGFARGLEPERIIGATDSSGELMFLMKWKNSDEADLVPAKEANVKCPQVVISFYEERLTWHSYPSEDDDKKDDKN
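AlphaScreen: HP1-beta (50 nM) preformed 30 min with biotin-H3(1-18)K9me3 peptide (50 nM) in PBS pH 7.4, 0.01% Tween-20. Compound added for 30 min at RT, then streptavidin donor/nickel chelate acceptor beads (10 ug/mL) for 30 min.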
BAZ2B block: qHTS Assay for Inhibitors of BAZ2B; Bromodomain adjacent to zinc finger domain protein 2B (Homo sapiens), Q9UIF8; AlphaScreen BAZ2B-H3K14Ac peptide displacement; Potency, µM (highest dose often 114 µM), without a hit: top-dose activity change, negative = inhibition, most hits filed as inhibitors; 4.4% of 360,000 active; AID 504333, 2011; further: on the % scale 0 is the no-effect control and ±100 the full control effect; nearly all actives have a fitted effect of over 60% in size
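Protein-peptide AlphaScreen: BAZ2B 50 nM, b-H3K14Ac 50 nM, 1x PBS pH 7.4 + 0.01% Tween-20. Preincubation 30 min RT; cpd 30 min RT (top 110 uM); beads 20 min RT, light-protected.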
Numbers without * were called inactive; ? = inconclusive; · = no result given; [ ] = another dose, or the depositor's remark. The call rests on the fitted dose curve; in most records, active means well fitted curve in the direction sought with a large enough effect; inconclusive means small, poorly fitted or top-dose-only effect, or another doubt; inactive means no such curve, though single readings can be large; an effect the other way counts as inactive or inconclusive. Potency means the concentration at half of the fitted maximal effect.

SMILES | G9a block | Sfp inh | PLK1 PBD inh | JMJD2A Tudor inh | HP1b binding inh | BAZ2B block
Cc1ccc(S(=O)(=O)Nc2c(Cl)c(Cl)c(O)c3ccccc23)cc1 | 1.26µM* | 44.7µM* | · | · | · | 44.7µM*
COc1cc(C(=O)NC(CCSC)C(=O)OCC(=O)C(C)(C)C)cc(OC)c1OC (stereo not given) | -13.2% | -1.9% | 2.9% | -2.4% | 29.9% | -19.4%
CC(C)CNC(=O)C(=O)NNC(=O)c1ccco1 | 11.2µM* | 4.0% | -7.7% | -13.5%[11.4 µM] | 11.8% | ?
COc1ccc(-c2nc(CSc3nc4ncccc4[nH]3)c(C)o2)cc1OC | ? | · | · | -27.1% | 21.5% | -15.9%
COC(=O)C1CCN(C(=O)CCC2CCCCC2)CC1 | 7.08µM* | 4.8% | -6.6% | -2.8% | 27.8% | 14.1%
CC1CN(CCCCSc2ccc(Cl)cc2)CC(C)O1 (stereo not given) | 22.4µM* | -11.5% | -11.4% | 17.8µM* | ? | ?
CC(C)(C)N1C(=O)[C@H]2[C@H]3[C@H](O)[C@H](O)C/C(=N/NC(=O)OCc4ccccc4)[C@H]3CC[C@@H]2C1=O | · | 5.8% | · | · | · | ·
COc1ccc(Cc2nnc(N/N=C(\C)c3ccccc3)[nH]c2=O)cc1OC | · | -18.3% | -0.6% | -35.1% | 31.3% | 35.5µM*
c1ccc(N=Nc2ccc3cccccc2-3)cc1 | · | · | -5.8% | 3.98µM* | 3.98µM* | ·
Cc1ccccc1OCCNC(=S)Nc1ccccc1 | 61.0% | 8.7% | -6.0% | 0.8% | 42.8% | -4.1%
COc1ccc(CCNC(=O)CCn2c(=O)c3ccccc3n(CC(=O)Nc3ccccc3F)c2=O)cc1OC | -28.4%[59 µM] | · | · | -8.9% | 46.9% | -10.3%
COc1ccc(C(CNCC(O)COc2c(C)ccc(C)c2C)N(C)C)cc1 (stereo not given) | -19.1% | -12.7% | 1.1% | 22.4µM* | 3.2% | 56.2µM*
CCCC(C)C(=O)Nc1nc(C)c(-c2csc(Nc3ccccc3OC)n2)s1 (stereo not given) | 7.94µM* | ? | -8.6% | ? | -16.5% | ?
COc1ccccc1C(=O)Nc1nnc(S(=O)(=O)N2CCOCC2)s1 | 2.2% | 15.2% | 0.2% | -1.4% | 48.9% | -4.8%
O=C(/C(=C/c1cccnc1)n1ccnc1)c1ccc(Cl)cc1Cl | -32.0% | ? | ? | -16.9% | 20.7% | ?
COc1cc(S(=O)(=O)NCc2ccccc2)ccc1-n1cnnn1 | 18.6% | 16.7% | 4.8% | 4.2% | 34.1% | 2.4%
CCOc1ccc(NC(=O)c2sc(-n3nc(C)c(CCC(C)C)c3C)nc2C)cc1 | 15.3%[59 µM] | · | · | 8.6% | 56.1% | -24.7%
O=C(COC(=O)CSc1ccccc1)NC1CCS(=O)(=O)C1 (stereo not given) | · | · | -1.7% | · | · | ·
COc1ccc2c(c1)C=C([C@@H]1C[C@H]3CN(c4ccccc4)C(=O)[C@]34CCCN14)CO2 | 56.2µM* | -4.3% | -13.6% | ? | -12.7% | -25.8%
Cn1c(=N)n(CC(O)c2ccco2)c2ccccc21 (stereo not given) | 1.9%[59 µM] | 89.1µM* | 1.2% | 8.8% | 19.8% | 3.8%
COc1ccc(Nc2c(-c3ccccn3)nc3ccc(Cl)cn23)cc1 | 39.5%[59 µM] | · | · | ? | 43.0% | 1.58µM*
CSc1ccccc1NC(=O)Nc1cccc(Cl)c1 | -33.6%[2.33 µM] | -13.4% | -5.9% | -20.4% | 13.0% | 32.9%
O=C(Nc1ccc(N2CCOCC2)cc1)C1(c2ccc(Cl)cc2)CCC1 | 44.7µM* | 12.3% | -5.6% | -32.9% | -6.1% | ?
O=C(Nc1cccc(F)c1)N1CC[C@@]2(CCCN(C(=O)c3cnccn3)C2)C1 | -1.3%[12.7 µM] | 18.9% | · | · | · | ·
CCn1c(NCc2ccccn2)nc2ccccc21 | 8.91µM* | ? | 2.2% | -5.6% | 30.0% | 56.2µM*
SMILES | G9a block | Sfp inh | PLK1 PBD inh | JMJD2A Tudor inh | HP1b binding inh | BAZ2B block
COc1ccc(Nc2nc(N)c(C(=O)c3ccc(OC)cc3)s2)cc1 | ? | -25.3% | -5.2% | ? | 15.4% | -23.5%
COC(=O)C1=C(C)NC(C)=C(C(=O)NCCCN2CCC(c3ccccc3)(c3ccccc3)CC2)C1c1ccc([N+](=O)[O-])cc1 (stereo not given) | · | -23.1% | · | · | · | ·
CCCc1ccc(S(=O)(=O)N2CCN(C(C)C(=O)NCc3ccccc3)CC2)cc1 (stereo not given) | 56.2µM* | · | -6.6% | -24.1% | 13.5% | 7.2%
Cc1c(-c2ccccc2)n(O)c(-c2ccc(N(C)C)cc2)[n+]1[O-] | · | · | -9.0% | · | · | ·
COc1cc(-c2noc(C)c2C(=O)NCCc2c[nH]c3ccccc23)cc(OC)c1OC | 31.6µM* | 6.8% | -7.6% | ? | 13.8% | 50.1µM*
CCOC(=O)c1ccc(NC(=O)COC(=O)Cc2csc(-c3ccccc3)n2)cc1 | 10.3% | 14.8% | 3.0% | -9.3% | 18.8% | -0.3%
Cc1ccc2nc(/C(C#N)=C\c3ccc(N4CCOCC4)o3)[nH]c2c1 | 10µM* | -3.7% | 68.9% | -26.4% | -3.1% | ?
O=C(N/N=C/C=C/c1ccco1)c1cccnc1 | 8.91µM* | 35.5µM* | -18.4% | -21.4% | 11.0% | 3.4%
CCCCN(C(=O)c1ccccc1Br)C1CCS(=O)(=O)C1 (stereo not given) | 12.7%[0.501 µM] | · | -1.1% | 3.4% | 24.0% | -4.2%
CCCNC(=O)OC[C@@H]1O[C@H](CCO/N=C\C[C@H]2C=C[C@H](OC(C)=O)[C@@H](COC(C)=O)O2)C=C[C@@H]1Oc1ccc(OC)cc1 | · | 29.4% | · | · | · | ·
COc1ccc(-c2nc(SC(C)C(=O)NCC3CCCO3)n[nH]2)cc1 (stereo not given) | 15.8µM* | · | 0.0% | -14.5% | 20.1% | -8.8%
O=C(c1cc(COc2ccc3c(c2)CCCC3)on1)N1CCCC1 | ? | -2.6% | · | · | · | 10.2%
O=C(CC(c1ccccc1)c1ccco1)Nc1nccs1 (stereo not given) | 50.1µM* | -21.5% | -5.2% | -24.1% | 5.5% | ?
COc1ccc(NC(=O)c2c(-c3ccccc3)c(-c3ccccc3)nn(C)c2=O)c(OC)c1 | -32.3%[59 µM] | · | · | -30.5% | 13.8% | -30.1%
COc1ccc(N(C(=O)c2ccco2)C(C(=O)NC2CCCC2)c2ccc(N(C)C)cc2)cc1 (stereo not given) | 79.4µM* | -7.0% | -8.5% | ? | -25.7% | 50.1µM*
